Screening results from PubChem BioAssay.
RTF Ca sens act: increases calcium sensitivity of human cardiac regulated thin filaments | AID 493008 | IANBD-labeled TnC RTF fluorescence at EC20 calcium; 0% EC20 calcium, 100% full calcium | activation, % at 7.2 µM | 340,000 compounds, 0.24% hits | P19429+P45379;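 active means activation above the mean over all tested compounds plus 3 SD, cut at about 30% in these data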;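 further: rise in fluorescence read as greater calcium sensitivity of cardiac thin filaments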
IDE cell activ: boosts human insulin-degrading enzyme activity in HEK cells; P14735; FAbeta-B cleavage, fluorescence polarization; 0% vehicle, 100% cell-free pure enzyme wells; 340,000 compounds, 0.073% hits; AID 493087; activation, % at 5.96 µM;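 active means activation above the mean of all tested compounds plus 3 SD, set per screening campaign, cut at about 17% in these data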
CRFBP-R2 agonist: CRF-BP/CRF-R2 complex agonism; HEK293 CRF-R2/CRF-BP, calcium dye fluorescence (FLIPR); percent of saturating CRF peptide response; 350,000 compounds, 0.46% hits; activation, % at 13.2 µM;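 active means activation of at least 50%, plus an integration ratio under a set limit after plate pattern correction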
RTF Ca sens inh: cardiac RTF calcium desensitization | AID 493244 | inhibition, % at 7.15 µM | 340,000 compounds, 0.12% hits | IANBD-labeled cardiac RTF, Ca2+ fluorescence;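 active means inhibition above the mean inhibition of all tested compounds plus 3 SD, cut at about 17% in these data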;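 further: assay run at fixed EC70 calcium of 1.6 mM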
TPT1 inh: C. albicans TPT1 enzyme inhibition. recombinant caTPT1, FP RNA substrate dephosphorylation. inhibition, % at 5 µM. 300,000 compounds, 0.81% hits;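 active means inhibition above the mean of all tested compounds plus 3 SD, set per screening campaign, cut at about 24% in these data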
IDE cell inh: inhibits human insulin-degrading enzyme in HEK cells; P14735; 320,000 compounds, 0.41% hits; inhibition, % at 5.59 µM; FAbetaB cleavage, fluorescence polarization;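 active means percent inhibition above the average of all tested compounds plus 3 SD, set per screening campaign, cut at about 16% in these data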;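 further: IDE supplied by intact live HEK cells; FP after avidin binding of uncleaved biotin substrate so inhibition keeps polarization high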
TPT1 inh confirm: TPT1 (C. albicans) inhibition, confirmation; 2,400 compounds, 74% hits; recombinant caTPT1, fluorescence polarization, RNase T1 coupled; inhibition, % at 5 µM; shares compounds with TPT1 inh;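 active means inhibition above the primary screen limit, the mean inhibition of all tested compounds plus 3 SD, cut at about 25% in these data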
RNase T1 inh: blocks Aspergillus oryzae RNase T1, a TPT1 counter-screen; shares compounds with TPT1 inh; RNase T1 cleavage, fluorescence polarization, 1536-well; inhibition, % at 5 µM; 2,400 compounds, 83% hits;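 active means inhibition above the solvent-only control well mean plus 3 SD, limit set per screening run, cut at about 23% in these data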;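 further: inhibitors block cleavage so intact labeled substrate keeps polarization high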
Target sequence (P00651 whole entry, looked up): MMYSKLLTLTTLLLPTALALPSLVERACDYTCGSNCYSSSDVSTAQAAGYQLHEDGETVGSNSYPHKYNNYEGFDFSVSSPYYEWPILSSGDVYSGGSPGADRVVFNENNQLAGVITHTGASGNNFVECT
Large screens that a line does not name were inactive (follow-up assays come after a bar, where shown). Only some compounds are listed: those with a hit (about 1.5% of all), similar ones and a draw of the others.

COc1ccc(COC(=O)N/C=C/c2ccco2)cc1	none
O=C(/C=C/c1cn(CC(O)CN2CCCCCC2)c2ccccc12)c1cccs1 (stereo not given)	CRFBP-R2 agonist 64.9, TPT1 inh 56.7 | TPT1 inh confirm 67.6 | RNase T1 inh 76.3
CCOC(=O)c1c(Nc2ccc(Cl)cc2)sc(/C=C2\C=Nc3ccccc32)c1O	TPT1 inh 36 | TPT1 inh confirm 46 | RNase T1 inh 54
COc1ccc(NC(=O)Cn2c([N+](=O)[O-])cnc2C)c(OC)c1	none (no result: RTF Ca sens act, IDE cell activ, RTF Ca sens inh, TPT1 inh, IDE cell inh)
CC(=O)c1c(O)cc(O)cc1O	none (no result: TPT1 inh, IDE cell inh)
O=C1NC(=S)S/C1=C\c1cccc([N+](=O)[O-])c1	none (no result: TPT1 inh, IDE cell inh)
Cc1ccc(CO/N=C\Cc2snc(Sc3ncc(C(F)(F)F)cc3Cl)c2C#N)cc1	TPT1 inh 35.2 | TPT1 inh confirm 27.0 | RNase T1 inh 34.1
CCOC(=O)c1ccccc1NC(=O)CSc1nc(N)cc(=O)[nH]1	none
CCOC(=O)c1ccc(NCn2c(=O)oc3ccccc32)cc1	CRFBP-R2 agonist 61.9, TPT1 inh 30.6 | TPT1 inh confirm 44.4 | RNase T1 inh 57.5
Nc1ncnc2c1ncn2[C@@H]1O[C@H](CNC(=O)[C@H]2CCC(=O)N2)[C@@H](O)[C@H]1O	none (no result: TPT1 inh, IDE cell inh)
Cc1ccc(Nc2nc(Cl)c(C=O)s2)cc1Cl	none
COc1ccc(/C=C2\SC(=S)N(NC(=O)c3ccncc3)C2=O)cc1OC	none (no result: RTF Ca sens act, IDE cell activ, CRFBP-R2 agonist, RTF Ca sens inh)
Nc1c(C(=O)N/N=C/c2cccnc2)oc2nc(-c3ccccc3)cc(-c3ccco3)c12	TPT1 inh 57.8 (no result: RTF Ca sens act, IDE cell activ, RTF Ca sens inh) | TPT1 inh confirm 100.4 | RNase T1 inh 102.6
CCN(CC)c1ccc(C=NCCNS(=O)(=O)c2ccc(C)cc2)cc1	none
Cn1c(=O)cc2c3c(c(N4CCCCC4)ccc31)C(=O)c1ccccc1-2	none (no result: RTF Ca sens act, IDE cell activ, RTF Ca sens inh)
CCOc1ccc(NS(=O)(=O)c2ccc(C(=O)N(C)Cc3cccc(OC)c3OC)cc2)cc1	none
O=C1c2cccc3cccc(c23)C(=O)N1c1ccc(O)cc1	none
CCN(CC)c1ccc(C=C2C(=O)OC3(CCCC3)OC2=O)cc1	TPT1 inh 29 | TPT1 inh confirm 140 | RNase T1 inh 142
COCCCn1c(=O)/c(=C\c2ccccc2OC(C)C)s/c1=C(/C#N)C(=O)Nc1ccc(C(=O)O)cc1	TPT1 inh 39 | TPT1 inh confirm inactive | RNase T1 inh 58
CCC1(c2ccccc2)NC(=O)N(CC(=O)N2CCc3ccccc32)C1=O (stereo not given)	none (no result: TPT1 inh)
CCOC(=O)CSc1nc2ccccc2n1C(=O)OCC	TPT1 inh 38.7 | TPT1 inh confirm 37.0 | RNase T1 inh 47.4
COc1nc(N)c(S(=O)(=O)c2ccc(C)cc2)cc1C#N	TPT1 inh 29 | TPT1 inh confirm inactive | RNase T1 inh 29
Cc1cc(C(=O)c2cccs2)c(N)s1	TPT1 inh 35 | TPT1 inh confirm 40 | RNase T1 inh 49
CCOc1ccc(N2C(=O)CC(/C=C3/N(C)c4ccccc4C3(C)C)C2=O)cc1 (stereo not given)	TPT1 inh 25 | TPT1 inh confirm inactive | RNase T1 inh 26
CCOC(=O)N1CCC(=NNc2nc3ccccc3s2)CC1	none
NC(=O)N/N=C/c1ccc(N2CCOCC2)s1	TPT1 inh 81 | TPT1 inh confirm 123 | RNase T1 inh 130
COc1cc(-c2cc(-c3ccc(N)cc3)[nH]c(=O)c2C#N)cc(OC)c1OC	TPT1 inh 103 | TPT1 inh confirm 103 | RNase T1 inh 105
CCOc1cc(/C=N/Nc2nc(-c3cccs3)c(NC(C)=O)s2)ccc1O	none
O=[N+]([O-])c1ccc(N/N=C\c2ccccc2OCc2ccccc2)cc1	TPT1 inh 85 | TPT1 inh confirm 101 | RNase T1 inh 108
O=C1Cc2c([nH]c3ccc([N+](=O)[O-])cc23)-c2ccccc2N1	none (no result: TPT1 inh, IDE cell inh)
CCN1C(=O)c2cccc3c(NC(=O)c4ccc5c(c4)OCCO5)ccc1c23	TPT1 inh 47 | TPT1 inh confirm 65 | RNase T1 inh 72
O=C(N/N=C/c1cccnc1)c1cc2ccccc2o1	none
COc1ccc(CCn2c(C3CCCCC3)nc3c(c(=O)c4ccccc4n3C)c2=O)cc1OC	none
N#Cc1c(SCC(=O)Nc2nccs2)sc2c(O)cc(=O)[nH]c12	TPT1 inh 79 | TPT1 inh confirm inactive | RNase T1 inh inactive
COC(=O)[C@]1(Cc2ccccc2)N[C@H](CN(C)C(C)=O)[C@@H]2C(=O)N(Cc3ccccc3)C(=O)[C@@H]21	none (no result: TPT1 inh)
CCN(CC)c1ccc2cc(C(N)=O)c(=O)oc2c1	TPT1 inh 40 | TPT1 inh confirm 36 | RNase T1 inh 45
Cc1ccc2cc(C#N)c(SCc3nnc(-c4ccccc4[N+](=O)[O-])o3)nc2c1	none
COc1ccccc1COC(=O)N/C=C/c1ccco1	TPT1 inh 42 | TPT1 inh confirm inactive | RNase T1 inh 25
CN1/C(=C/C2CC(=O)N(c3cccc4ccccc34)C2=O)C(C)(C)c2ccccc21 (stereo not given)	TPT1 inh 38 | TPT1 inh confirm 54 | RNase T1 inh 68
COC(=O)c1cc(NC(=O)c2ccc(OC)cc2)c(=O)oc1C	none
COc1ccccc1-c1nnc(SCC(=O)NNC(=O)c2ccccc2F)n1C	none (no result: TPT1 inh)
CCOC(=O)C1CCN(C(=O)c2ccccc2CCc2ccccc2)CC1	none
CC(C)n1cc(C(=O)c2ccccc2O)cc(C#N)c1=O	none
Cn1cccc1/C=C1\SC(=Nc2ccccc2)NC1=O	none
OC1CCCN(CC(O)COC(c2ccccc2)c2ccccc2)C1 (stereo not given)	TPT1 inh 29 | TPT1 inh confirm inactive | RNase T1 inh inactive
Cc1cc(N2CCOCC2)ccc1/C=C1\SC(=O)N(C(C)C)C1=O	TPT1 inh 37 | TPT1 inh confirm 52 | RNase T1 inh 64
CC(SCc1nc2sc3c(c2c(=O)[nH]1)CCCC3)C(=O)Nc1ccccn1 (stereo not given)	TPT1 inh 32.5 | TPT1 inh confirm 38.8 | RNase T1 inh 50.3
COc1cc(/C=C2/SC(=S)N(Cc3ccccc3)C2=O)cc(Cl)c1O	RTF Ca sens act 71, CRFBP-R2 agonist 171, TPT1 inh 37, IDE cell inh 86 | TPT1 inh confirm inactive | RNase T1 inh 22
CCOC(=O)C(NC(=O)C1CCCN1C(=O)OCc1ccccc1)C(=O)OCC (stereo not given)	none
